According to PubChem BioAssay AID1159580 (chemical genetic matrix, 2015):
“And” between values parts separate entries of the source, which are not always exact repeats. Equal entries are not always repeated. About 2,000 (36%) of roughly 5,500 compounds were called active. Another 18% or so got no clear call; they are omitted. No stated cut-off is given here; in the data, active means normalized growth mostly below about 0.91 (no sharp cut-off); inconclusive means no clear call, values can overlap the other calls; inactive means mostly above about 0.92. Some of the results follow.

Assay: chemical genetic growth profiling, strain panel (AID 1159580);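 further: tested at 20 µM; growth read once vehicle control cultures reached saturation at 30 °C; 1 = growth at the plate median or of vehicle wells; lower values mean less growth of the strain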
Details: S. cerevisiae deletion strains, growth OD

Measured: normalized growth

N=C(N)N
inactive: locus YAL013W, strain DEP1, active compounds read low 1.01 | locus YAL021C, strain ccr4, active compounds read low 0.995 | locus YAL026C, strain drs2, active compounds read low 0.994 | locus YAL030W, strain snc1, active compounds read low 0.993 | locus YBL061C, strain skt5, active compounds read low 0.992 | locus YBR009C, strain hhf1, active compounds read low 1.01 | locus YBR021W, strain FUR4, active compounds read low 1.03 | locus YBR023C, strain chs3, active compounds read low 1.01 | locus YBR171W, strain sec66, active compounds read low 0.977 | locus YBR229C, strain ROT2, active compounds read low 0.999 | locus YBR231C, strain swc5, active compounds read low 0.98 | locus YBR279W, strain paf1, active compounds read low 0.993 | locus YCL011C, strain gbp2, active compounds read low 1.01 | locus YCL016C, strain dcc1, active compounds read low 1.01 | locus YCL029C, strain bik1, active compounds read low 0.963 | locus YCL061C, strain MRC1, active compounds read low 0.996 | locus YCL069W, strain vba3, active compounds read low 0.998 | locus YCR088W, strain abp1, active compounds read low 0.992 | locus YDL005C, strain med2, active compounds read low 0.987 | locus YDL035C, strain GPR1, active compounds read low 1.03 | locus YDL040C, strain nat1, active compounds read low 1 | locus YDL074C, strain BRE1, active compounds read low 1.01 | locus YDL101C, strain DUN1, active compounds read low 0.991 | locus YDL134C, strain PPH21, active compounds read low 1.01 | locus YDL185W, strain tfp1, active compounds read low 0.968 | locus YDL192W, strain arf1, active compounds read low 0.982 | locus YDR001C, strain nth1, active compounds read low 0.994 | locus YDR069C, strain doa4, active compounds read low 0.983 | locus YDR101C, strain arx1, active compounds read low 0.994 | locus YDR137W, strain rgp1, active compounds read low 1 | locus YDR150W, strain NUM1, active compounds read low 0.992 | locus YDR159W, strain sac3, active compounds read low 0.929 | locus YDR162C, strain NBP2, active compounds read low 0.996 | locus YDR195W, strain ref2 0.943 | locus YDR297W, strain sur2, active compounds read low 0.993 | locus YDR318W, strain mcm21, active compounds read low 0.981 | locus YDR334W, strain swr1, active compounds read low 0.992 | locus YDR335W, strain msn5, active compounds read low 1.06 | locus YDR388W, active compounds read low 0.972 | locus YDR392W, strain spt3, active compounds read low 0.875 | locus YDR502C, strain sam2, active compounds read low 0.999 | locus YEL003W, strain gim4, active compounds read low 0.992 | locus YEL037C, strain rad23, active compounds read low 0.998 | locus YEL061C, strain CIN8 (second series), active compounds read low 1 | locus YEL061C, strain CIN8, active compounds read low 0.996 | locus YER015W, strain faa2, active compounds read low 0.999 | locus YER016W, strain bim1, active compounds read low 0.997 | locus YER110C, active compounds read low 0.976 | locus YER111C, strain swi4, active compounds read low 0.998 | locus YER155C, strain BEM2 (second series), active compounds read low 0.976 | locus YER155C, strain BEM2, active compounds read low 1 | locus YER167W, strain BCK2, active compounds read low 1.02 | locus YFR010W, strain ubp6, active compounds read low 0.995 | locus YGL078C, strain dbp3, active compounds read low 1 | locus YGL086W, strain mad1, active compounds read low 1.01 | locus YGL167C, strain pmr1, active compounds read low 1 | locus YGL173C, strain kem1, active compounds read low 0.987 | locus YGL227W, strain vid30, active compounds read low 0.991 | locus YGL240W, strain doc1, active compounds read low 0.999 | locus YGL248W, strain PDE1, active compounds read low 1 | locus YGL253W, strain hxk2, active compounds read low 1 | locus YGR078C, strain PAC10, active compounds read low 0.997 | locus YGR135W, strain pre9, active compounds read low 1 | locus YGR229C, strain SMI1, active compounds read low 1.04 | locus YGR252W, strain gcn5, active compounds read low 1.13 | locus YHR013C, strain ard1, active compounds read low 1.01 | locus YHR027C, strain rpn1, active compounds read low 1.01 | locus YHR030C, strain SLT2, active compounds read low 1 and 1.05 | locus YHR079C, strain IRE1 (second series), active compounds read low 0.977 | locus YHR079C, strain IRE1, active compounds read low 1.03 | locus YHR094C, strain hxt1, active compounds read low 0.974 | locus YHR129C, strain ARP1, active compounds read low 0.992 | locus YHR142W, strain chs7, active compounds read low 1.02 | locus YHR200W, strain rpn10, active compounds read low 0.992 | locus YIL066C, strain RNR3, active compounds read low 0.994 | locus YIL073C, strain SPO22, active compounds read low 0.9 | locus YIL125W, strain kgd1, active compounds read low 0.991 | locus YIR030C, strain dcg1, active compounds read low 0.99 | locus YJL092W, strain hpr5, active compounds read low 0.999 | locus YJL095W, strain BCK1 (second series), active compounds read low 0.998 | locus YJL095W, strain BCK1, active compounds read low 0.993 and 1.05 | locus YJL115W, strain asf1, active compounds read low 0.99 | locus YJL129C, strain trk1, active compounds read low 0.985 | locus YJL134W, strain LCB3, active compounds read low 0.997 | locus YJL154C, strain vps35, active compounds read low 0.994 | locus YJL164C, strain tpk1, active compounds read low 1.01 | locus YJL166W, strain qcr8, active compounds read low 1.01 | locus YJL168C, strain set2, active compounds read low 0.975 | locus YJL187C, strain SWE1 (second series), active compounds read low 0.946 | locus YJL187C, strain SWE1, active compounds read low 0.993 | locus YJR043C, strain POL32, active compounds read low 0.999 | locus YJR066W, strain TOR1, active compounds read low 0.957
